Source: PubChem BioAssay AID1016 (Sanford-Burnham Center for Chemical Genomics, 2008)
Out of some 200,000 compounds screened, about 330 (0.17%) were called active. The sample as a whole holds a higher share of actives than the screen did. A number with no mark means an inactive call.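 The calls were made as follows: active = activation factor of 2 or more at 20 µM, a signal rise over negative controls twice the positive control's; inactive = the rest.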 Where a SMILES comes first, the peptide text is derived from it. [ ]: non-standard residue; d: D form. ξ: configuration not given here. ξM = CSCCC(N)C(=O)O

Each molecule was assayed on alkaline phosphatase, intestinal [Bos taurus] (assay: IAP enzyme activity enhancers – biochemical, bovine IAP, CDP-star luminescence, primary screen (AID 1016)). Settings: purified bovine IAP, 30 min, at 20 µM, active compounds read high, fold of DMSO-control signal, blank-subtracted.

| Compound | activation factor |
| --- | --- |
| CN(CCc1ccccn1)C(=O)CCC1CCCN(Cc2ccccc2OC(F)F)C1 (configuration not stated) | 1.1 |
| O=C(NCc1ccccc1Cl)C1CCN(S(=O)(=O)N2CCOCC2)CC1 | 1 |
| Cc1cccc(C)c1NC(=O)C1CCCN1C(=O)OC(C)(C)C (configuration not stated) | 0.8 |
| COc1ccc(CCNC(=O)CSc2nc(-c3ccc(OC)c(OC)c3)ccc2C#N)cc1 | 2.1 (active) |
| COc1ccc(C(=O)Nc2ccc(NC(=O)C(C)C)nc2)cc1 | 0.9 |
| CCOC(=O)c1c(NC(=O)Cn2nc(C(F)(F)F)cc2C)sc2c1CCC2 | 1 |
| CCCN(CCC)CCCNC(=O)CNC(=O)c1nn(-c2ccc(OC)cc2)c(=O)c2ccccc12 | 1.1 |
| O=C(Nc1cc(S(=O)(=O)N2CCOCC2)ccc1Cl)c1cc(=O)c2ccccc2o1 | 1.3 |
| Cc1ccc2[nH]c(=O)c(CN3CCCCC3)c(-c3ccccc3)c2c1 | 1.1 |
| C/C(=C\c1ccco1)CN1CCC(N2CCC(C(=O)N3CCOCC3)CC2)CC1 | 1.1 |
| CCN(CC(=O)NC(=O)NCc1ccccc1)Cc1nc2ccccc2c(=O)[nH]1 | 1.5 |
| CC(Sc1nc(-c2ccccc2)cc(C(F)(F)F)n1)C(=O)Nc1ccc2c(c1)OCO2 (configuration not stated) | 0.9 |
| CC(C)CC(CO)N1CCN(C(=O)c2ccc(Cl)cc2Cl)CCC1=O (configuration not stated) | 1.2 |
| CC1(C)Cc2cccc(OCC(=O)N3CCN(c4ccc([N+](=O)[O-])cc4)CC3)c2O1 | 0.9 |
| COc1ccc(/C=N/NC(=O)CNC(=O)c2ccc(S(=O)(=O)N3CCCC3)cc2)c(OC)c1 | 1.1 |
| O=C(O)c1cccc(N=NN2CCCCCC2)c1 | 1.1 |
| CCN(CC)S(=O)(=O)c1ccc(OC(C)C)c(N)c1 | 1 |
| O=C(Oc1ccc2c(c1)CCC2)N1CCOCC1 | 2.4 (active) |
| [O-][n+]1c2c(nn1-c1ccc(Cl)c(Cl)c1)-c1nonc1CC2 | 1.1 |
| COC(=O)CNC(=O)C(CCSC)NC(C)=O (configuration not stated) (Ac-[ξM]-Gly-OMe) | 1 |
| COCCn1c(=NC(=O)c2ccccc2[N+](=O)[O-])sc2cc(S(C)(=O)=O)ccc21 | 1.2 |
| COc1ccc(S(=O)(=O)N(C)CC(=O)N2CCCC2)cc1Cl | 1 |
| Cc1sc2nc(COC(=O)C(NC(=O)c3ccc(Cl)cc3Cl)C(C)C)[nH]c(=O)c2c1C (configuration not stated) | 0.7 |
| O=C(OCC(=O)c1c[nH]c2ccccc12)c1cccc(O)c1 | 1.2 |
| COc1ccc(-c2nc(N)sc2C2(O)C(=O)Nc3c(Br)cc(F)cc32)cc1OC (configuration not stated) | 1 |
| COc1ccc(C(CC(=O)c2ccccc2)S(=O)(=O)c2ccccc2)cc1 (configuration not stated) | 1 |

| Compound | activation factor |
| --- | --- |
| COc1cccc(N(Cc2nnc3n2CCCCC3)C(=O)Nc2ccccc2F)c1 | 1.1 |
| OCCCN1c2ccccc2Nc2nnc(-c3ccccc3)cc21 | 9 (active) |
| COc1ccc(F)c(-c2nc(CN3CCC(c4ccccc4)CC3)c(C)o2)c1 | 1.1 |
| CCn1cc(/C=C2/SC(=S)NC2=O)c(C)n1 | 1.1 |
| C=CCc1cccc2cc(C(=O)NC3CCCC3)c(=O)oc12 | 0.9 |
| CC1CN(C(=O)c2ccccc2NS(=O)(=O)c2cccc([N+](=O)[O-])c2)CC(C)O1 (configuration not stated) | 0.9 |
| Cc1ccc(-n2cnc3ncnc(-c4ccccc4)c32)cc1 | 1.1 |
| COc1ccc(N2CCN(C(=O)COc3ccc4c(C)cc(=O)oc4c3)CC2)cc1 | 1.1 |
| Cc1cc(/C=C2/C(=N)N3C(=NC2=O)SN=C3S(C)(=O)=O)c(C)n1-c1ccccc1 | 1.1 |
| N#C/C(=C/c1cccc([N+](=O)[O-])c1)c1nnc2n1CCCCC2 | 0.5 |
| O=C(CCCn1c(=O)c2sccc2n(CC(=O)NCC2CCCO2)c1=O)NCc1ccco1 (configuration not stated) | 1 |
| CC(=O)c1sc(N/N=C/c2ccc(C(C)C)cc2)nc1C | 0.9 |
| CCS(=O)(=O)c1ccc(O)c(NC(=O)COc2ccc(Cl)cc2)c1 | 1 |
| Cc1ccc(Cl)c(NC(=O)CN(C)CC(=O)Nc2ccc(F)c(F)c2F)c1Cl | 1.3 |
| O=C(NCCC1=CCCCC1)C1CCN(Cc2cnn(-c3ccccc3)c2-n2cccc2)CC1 | 2.5 (active) |
| O=C(CN1CCOCC1)Nc1c(Cl)cc(Cl)cc1Cl | 1 |
| Oc1c(C(c2ccccn2)N2CCOCC2)ccc2cccnc12 (configuration not stated) | 2 (active) |
| CCS(=O)(=O)N1Cc2ccccc2CC1C(=O)Nc1nc2ccc(F)cc2s1 (configuration not stated) | 1 |
| CC(C)C(C)(C#N)NC(=O)CSc1nncn1-c1ccccc1 (configuration not stated) | 1 |
| O=C(O)CSCC(=O)Nc1cccc(C(F)(F)F)c1 | 0.9 |
| COc1ccc(OC)c(NC(=S)N2CCc3ccccc3C2)c1 | 1 |
| O=C(CNC(=O)c1cc(=O)[nH]c2ccccc12)Nc1ccc(F)c(F)c1 | 0.9 |
| O=C(N/N=C/c1cccc([N+](=O)[O-])c1)C1CC(=O)N(c2ccc(Br)cc2)C1 (configuration not stated) | 0.7 |
| COc1ccc(C2SCCN2S(=O)(=O)c2ccccc2)cc1OC (configuration not stated) | 1 |
| Cc1ccc(C(=O)Nc2sc(Cc3ccc4c(c3)OCO4)c(C)c2C(N)=O)cc1 | 0.9 |
| CCCn1c(C(O)c2cc(OC)ccc2OC)nc2ccccc21 (configuration not stated) | 73.3 (active) |
